Hits are enriched below; roughly 15% of the tested compounds scored in any of these assays.
HCMV inh: human cytomegalovirus inhibition; HFF cells, HCMV-luciferase reporter, 72 h; active compounds read low; activity change, negative = inhibition, % at 57.5 µM; hit rate 4.5% among 410,000; in the data active means activity change below about -60%; inconclusive means no clear call, values can overlap the other calls; inactive means above about -39%; further: on the % scale 0 is the no-effect control and ±100 the full control effect
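Cell-based, HFFs, 1000 cells/well, 16 h 37C; cpds in DMSO + HCMV-luc, MOI 1 PFU/cell; 72 h 37C; OneGlo luminescence after 5 min RT; norm. to buffer vs Salinomycin 10uM.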
HCV inhibitor: blocks hepatitis C virus. Huh7.5.1 HCVcc-Cre infection, luciferase reporter, 44 h. Potency, µM (titrated, usually from 41.8 µM), without a hit: at the top dose activity change, negative = inhibition, hits mostly inhibitors. hit rate 3.4% among 340,000. AID 651820; further: potency means the concentration at half of the fitted maximal effect; on the % scale 0 is the no-effect control and ±100 the full control effect
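Compounds are dispensed onto cells plated 4 h earlier at 1,000 per well, with HCVcc-Cre virus (about 0.5 moi) added next. Following 44 h of culture, luminescent signal is measured for 15 sec after 15 min with substrate at room temperature.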
Sm TGR inh: inhibitors of Schistosoma mansoni thioredoxin glutathione reductase; purified TGR, DTNB reduction, TNB absorbance 405 nm; hit rate 3% among 360,000; Potency, µM (series often up to 114 µM), for the others: at the highest dose activity change, negative = inhibition, hits mostly inhibitors; further: potency means the concentration at half of the fitted maximal effect; on the % scale 0 is the no-effect control and ±100 the full control effect; nearly all actives have a fitted effect of over 60% in size
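Kinetic colorimetric format: TGR-catalysed, NADPH-driven DTNB reduction monitored via TNB absorbance. Enzyme dispensed at 20 nM; compound exposure 15 min at room temperature before reaction start.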
Pf growth 96h: inhibits malaria parasite growth, 96 h; P. falciparum luciferase reporter growth, 96 h; Potency, µM (top dose mostly 28.7 µM), inactives show at the highest dose activity change, negative = inhibition, actives largely listed as inhibitors; hit rate 6.9% among 320,000; further: potency means the concentration at half of the fitted maximal effect; on the % scale 0 is the no-effect control and ±100 the full control effect
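Plates of compound plus infected erythrocytes (2% hematocrit, 0.05% parasitemia final) incubate 96 hours, 37 C, 5% CO2. Detection reagent added; reduced luminescence from the parasites' luciferase reporter flags inhibition.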
Pf growth 48h: P. falciparum growth inhibition at 48 hours (one generation). P. falciparum luciferase growth in erythrocytes, 48 h. hit rate 5.9% among 310,000. Potency, µM (titrated, usually from 28.7 µM), for the others: at the highest dose activity change, negative = inhibition, actives largely listed as inhibitors; further: potency means the concentration at half of the fitted maximal effect; on the % scale 0 is the no-effect control and ±100 the full control effect
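Cell-based growth assay: transgenic P. falciparum expressing firefly luciferase, cultured in red cells within RPMI 1640 containing 0.5% w/v Albumax, 24 mM bicarbonate and gentamycin. A drop in luciferase activity indicates inhibition.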
SARS PLP yeast: SARS-CoV PLP inhibition in yeast; hit rate 0.19% among 330,000; S. cerevisiae expressing SARS-CoV PLpro, growth rescue; Potency, µM (top dose mostly 32.9 µM), for the others: top-dose activity, positive = growth rescue, hits mostly activators; calls by dose curve; further: potency means the concentration at half of the fitted maximal effect; 0% is about no effect; nearly all actives have a fitted effect of over 55% in size
An asterisk follows results filed as active; ? = inconclusive; · = no result given; [ ] = remark or other dose. Unless noted, the call rests on the fitted dose curve; in most records, active means well fitted curve in the direction sought with a large enough effect; inconclusive means small, poorly fitted or top-dose-only effect, or another doubt; inactive means no such curve, though single readings can be large; an effect the other way counts as inactive or inconclusive.

SMILES	HCMV inh	HCV inhibitor	Sm TGR inh	Pf growth 96h	Pf growth 48h	SARS PLP yeast
Cc1cccc(C)c1NC(=O)Cn1c(=O)n(Cc2ccc(C(=O)NCc3ccco3)cc2)c(=O)c2sccc21	-66*	·	-21%	·	·	·
COc1ccc(OC)c(NC(=S)NC(=O)c2ccc(Br)o2)c1	-34	-7%	-27%	20%	20%	?
COc1ccccc1CN1CCN(C(CC(C)C)c2nnnn2Cc2cccs2)CC1 (stereo not given)	29	?	-3%	58%	13µM*	5%
Cc1cc(C(=O)NNC(=S)NC(C)c2ccccc2)c2ccccc2n1 (stereo not given)	-13	-6%	-19%	10µM*	-16%	-1%
CCCn1c(SCC(=O)NCC)nc2sc3c(c2c1=O)CCC3	38	-6%	-1%	-24%	-8%	8%
CC(=O)N(Cc1ccccc1)C1CC(=O)N(Cc2ccccc2)C1=O (stereo not given)	37	4%	·	·	·	·
CC(C)(C)C(=O)[C@@H]1[C@@H]2C(=O)N(C3CCCCC3)C(=O)[C@@H]2[C@H]2c3ccccc3C=CN12	-30	-5%	-33%	15µM*	·	-2%
Cc1ccccc1Cc1c(C)nc2nc(SCC(=O)NCCCN3CCCCC3)nn2c1C	·	-7%	-10%	30%	-17%	0%
COc1ccc(C(=O)Nc2ccc(Cl)cc2C(=O)NCc2ccco2)cc1OC	-11	?	-24%	22%	10µM*	4%
COC(=O)c1cc2n(n1)CCN(Cc1ccc(F)cc1)C2=O	-106*	-5%	-16%	21%	19%	-1%
Cc1ccc(NC(=O)/C=C/c2ccco2)nc1	-63*	6%	-17%	-26%	158%	-8%
Cc1ccc(Cn2c(SCc3ccc(C(=O)N4CCCCC4)cc3)nc3ccncc32)cc1	-60*	·	-19%	·	·	·
C/C(=N\Nc1ccc(S(=O)(=O)N2CCOCC2)cc1[N+](=O)[O-])C(C)C	?	?	40µM*	?	-9%	3%
O=C(NCc1ccc2c(c1)OCO2)C(=O)NCC1OCCCN1S(=O)(=O)c1ccccc1 (stereo not given)	-28	·	·	·	·	·
CC(C)c1cc(C(=O)Nc2cc(Cl)ccc2O)no1	66	10µM*	2%	?	?	?
O=C(Cc1ccccc1)N1CCc2ccccc21	-31	10%	-1%	45%	·	9%
COc1cccc(NC(=O)CN(c2cccc(F)c2)S(C)(=O)=O)c1	-13	8.9µM*	-1%	·	21%	0%
CCOc1ccc(CCNC(=O)c2cc(=O)[nH]c3ccc(S(=O)(=O)N4CCCCC4)cc23)cc1OCC	3	·	3%	·	·	·
CC(C)(C)NC[C@H](O)COc1cccc2c1C[C@@H](O)[C@@H](O)C2	·	·	·	?	-15%[12.8 µM]	·
COc1ccccc1N(CC(=O)Nc1cc(C)on1)S(=O)(=O)c1ccc(Cl)cc1	-69*	-13%	-9%	·	?	9%
O=C1OCC2=C1C(c1ccc(F)cc1)Sc1ccccc1N2 (stereo not given)	-17	-24%	0%	?	·	-15%
COc1ccc(-c2cc(C(=O)NCc3ccco3)c3ccccc3n2)cc1OC	20	?	·	·	·	·
